Values joined by “and” are separate entries in the source; they are usually repeats but may differ in a detail not shown here. Identical values can stand only once. Results filed as inconclusive are left out. Some structures have more than one record in an assay (separate samples or runs), and their calls can disagree. Active and inactive are the calls of the source. Unless noted, calls come from the whole dose curve; as a rule, active = well fitted curve in the direction sought with a large enough effect in the repeat runs; inconclusive = weak or mixed curves; inactive = no such curve, though single readings can be large; an effect the other way counts as inactive or inconclusive.
How the values were obtained:
[1] = qHTS assay to identify small molecule agonists of the estrogen receptor alpha (ER-alpha) signaling pathway in the presence of an antagonist - cell viability counter screen (AID 1259386);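 note: cells exposed to compounds for 22 h at 37 °C before the viability read; nearly all actives have a fitted effect of over 30% in size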; note: potency is the fitted concentration of half-maximal effect; for activity change, negative = cytotoxicity: series mostly up to about 92 µM
Summary of the method: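 Read-out: CellTiter-Fluor fluorescence after 1hr reagent incubation, measured in the same wells as the luciferase readout. VM7Luc4E2 cells were exposed to 15 compound concentrations with 10.0nM ICI-182,780 for 22hr at 37C.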

[2] = molecular target: Progesterone receptor (Homo sapiens) (UniProt P06401); test: qHTS assay to identify small molecule agonists of the progesterone receptor (PR) signaling pathway (AID 1346784; calls by dose curve; note: nearly all actives have a fitted effect of over 30% in size)
Summary of the method: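 HEK 293T PR-UAS-bla reporter cells, 2% charcoal-stripped FBS; 6 hr settle at 37C/5% CO2, compound (DMSO) 16 hr, LiveBLAzer B/G FRET substrate 2 hr RT, fluorescence intensity read.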

[3] = molecular target: Progesterone receptor (Homo sapiens) (UniProt P06401); test: qHTS assay to identify small molecule antagonists of the progesterone receptor (PR) signaling pathway (AID 1346795; active = well fitted inhibition curve with a large enough effect in the signal ratio in the repeat runs, not every such curve was filed as active; the % refers to the signal ratio; note: potency is the fitted concentration of half-maximal effect)
Summary of the method: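 Beta-lactamase reporter, HEK293T PR-UAS-bla line; 2% charcoal-stripped FBS; 6 hr pre-incubation, 37C/5% CO2. Compound + R5020 1 nM final, 16 hr. LiveBLAzer B/G FRET substrate, 2 hr RT; fluorescence intensity read.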

[4] = qHTS assay to identify small molecule agonists of the progesterone receptor (PR) signaling pathway - cell viability counter screen (AID 1346799; calls by dose curve; note: nearly all actives have a fitted effect of over 45% in size; note: potency is the fitted concentration of half-maximal effect)
Summary of the method: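 HEK293T PR-UAS-bla, 3,000 cells/well, 2% charcoal-stripped FBS; 6 h settle, compound 16 h at 37C/5% CO2; LiveBLAzer 2 h RT, then CellTiter-Glo 30 min RT, luminescence read.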

[5] = qHTS assay to identify small molecule antagonists of the TGF-beta/Smad signaling pathway - cell viability counter screen (AID 1346824); note: nearly all actives have a fitted effect of over 50% in size
Summary of the method: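 Cytotoxicity counter-screen run in the same wells as the beta-lactamase Smad reporter read: CellTiter-Glo luminescence after 30 min at room temperature. HEK 293T SBE-bla cells had 5 hr compound exposure at 37 C with TGF-beta1 (0.25 ng/mL stock).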

[6] = qHTS assay to identify small molecule agonists of the TGF-beta/Smad signaling pathway - cell viability counter screen (AID 1346829); note: top concentration of the series differs between compounds; nearly all actives have a fitted effect of over 45% in size
Summary of the method: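 Cytotoxicity counter screen: CellTiter-Glo luminescence (30 min, room temperature) measured in the SBE-bla HEK 293T reporter wells after 5 hr compound treatment at 37 C and the 2 hr substrate step.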

[7] = molecular target: Thyrotropin-releasing hormone receptor (Homo sapiens) (UniProt P34981); test: qHTS assay to identify small molecule antagonists of the thyrotropin-releasing hormone receptor (TRHR) signaling pathway (AID 1346877; active = well fitted inhibition curve with a large enough effect in the repeat runs, not every such curve was filed as active; note: series mostly up to about 51 µM)
Summary of the method: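 HEK293/TRHR cells, 18 h, 37 °C; Ca2+ dye 2 h; cpd 5 min RT; TRH 1 nM final; fluorescence read 3 min, 1 s intervals; 15 concs, triplicate.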

[8] = molecular target: Thyrotropin-releasing hormone receptor (Homo sapiens) (UniProt P34981); test: qHTS assay to identify small molecule agonists of the thyrotropin-releasing hormone receptor (TRHR) signaling pathway (AID 1346891; calls by dose curve;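 note: HEK293 cells expressing TRHR with calcium dye readout; series mostly up to about 58 µM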)
Summary of the method: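 HEK293/TRHR cells, 1500 per well, 18 h 37 °C; Ca dye 2 h 37 °C; pin-tool compound addition (agonist mode); kinetic fluorescence 3 min, 1 s reads; 15 concentrations, triplicate.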

[9] = Caspase-3/7 induction in HepG2 cells by small molecules, qHTS assay (AID 1346978); note: nearly all actives have a fitted effect of over 15% in size; note: potency is the fitted concentration of half-maximal effect
Summary of the method: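 Caspase-3/7 induction was measured by Caspase-Glo 3/7 luminescence (30 min, room temperature) after a 17 hr compound exposure of wild-type HepG2 cells seeded at 2,000 per well and pre-incubated 5 hr.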

[10] = Caspase-3/7 induction in CHO-K1 cells by small molecules, qHTS cell viability counter screen (AID 1346979); note: nearly all actives have a fitted effect of over 35% in size; note: potency is the fitted concentration of half-maximal effect
Summary of the method: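 CHO-K1 wt, 1,500 cells/well; 5hr pre-incubation 37C/5% CO2; compound pin transfer (DMSO); 16hr exposure; CellTiter-Fluor added, 1hr, fluorescence read.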

[11] = Caspase-3/7 induction in CHO-K1 cells by small molecules, qHTS assay (AID 1346980); note: nearly all actives have a fitted effect of over 15% in size; note: potency is the fitted concentration of half-maximal effect
Summary of the method: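 Luminescent Caspase-Glo 3/7 read (30min, room temperature) quantified apoptosis induction. Cells were wild-type CHO-K1, treated with compound for 17hr at 37 C and 5% CO2.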

[12] = Caspase-3/7 induction in HepG2 cells by small molecules, qHTS cell viability counter screen (AID 1346981); note: nearly all actives have a fitted effect of over 30% in size; note: potency is the fitted concentration of half-maximal effect; for activity change, negative = cytotoxicity: series mostly up to about 92 µM
Summary of the method: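 Fluorescence read-out of live-cell protease activity (CellTiter-Fluor) after 1 hr with reagent. This was measured in the same wells as the caspase-3/7 luminescence, on HepG2 cells exposed to DMSO-dissolved compounds for 16 hr at 37 C.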

[13] = molecular target: Nuclear receptor subfamily 1 group I member 2 (Homo sapiens) (UniProt O75469); test: Human pregnane X receptor (PXR) small molecule agonists, qHTS assay (AID 1346982); note: nearly all actives have a fitted effect of over 35% in size; note: potency is the fitted concentration of half-maximal effect
Summary of the method: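 HepG2 PXR-Luc reporter line, 5% charcoal-stripped FBS; 5 hr pre-incubation, compound (DMSO) 24 hr at 37 C/5% CO2; ONE-Glo 30 min RT; luminescence read-out.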

[14] = molecular target: Cytochrome P450 2D6 (Homo sapiens) (UniProt P10635); test: Cytochrome P450 Family 2 Subfamily D Member 6 (CYP2D6) small molecule antagonists: luciferase reporter qHTS assay (AID 1671196); note: nearly all actives have a fitted effect of over 50% in size; note: potency is the fitted concentration of half-maximal effect; for activity change, negative = inhibition: series mostly up to about 120 µM
Summary of the method: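 Luminogenic proluciferin substrate, CYP2D6 enzyme; 10 min RT preincubation with compound, NADPH regeneration system added, 1 h RT. Stop/detection reagent, 20 min RT, luminescence read (RLU). Signal proportional to CYP activity.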

[15] = Human pregnane X receptor (PXR) small molecule agonists, qHTS cell viability counter screen (AID 1346977); note: nearly all actives have a fitted effect of over 50% in size; note: potency is the fitted concentration of half-maximal effect
Summary of the method: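 Fluorescence read-out (CellTiter-Fluor) of viability in PXR-Luc HepG2 cells, multiplexed with the luciferase agonist read. Compounds in DMSO added after 5hr plating; 24hr total exposure at 37C, 5% CO2.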

[16] = molecular target: Cytochrome P450 2C19 (Homo sapiens) (UniProt P33261); test: Cytochrome P450 Family 2 Subfamily C Member 19 (CYP2C19) small molecule antagonists: luciferase reporter qHTS assay (AID 1671197); note: nearly all actives have a fitted effect of over 65% in size; note: potency is the fitted concentration of half-maximal effect; for activity change, negative = inhibition: series mostly up to about 120 µM
Summary of the method: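 Luminescent readout of CYP2C19 activity: luciferin product detected 20 min after adding detection reagent. Before that, compound and enzyme-substrate mix preincubated 10 min at room temperature; NADPH-regenerating system started a 1 h, 37C reaction. Ketoconazole as positive control.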

[17] = molecular target: Nuclear receptor subfamily 1 group I member 2 (Rattus norvegicus) (UniProt Q9R1A7); test: Rat pregnane X receptor (rPXR) activation by small molecules, qHTS assay (AID 1346983); details: rPXR luciferase reporter cells, One-Glo luminescence, 24 h; stronger effect = higher value; note: nearly all actives have a fitted effect of over 20% in size
Summary of the method: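 Luminescent readout (One-Glo luciferase, 30 min room temperature) followed 24 hr compound treatment at 37 C of rPXR cells plated 2,000 per well and preincubated 5hr; qHTS format with compounds delivered in DMSO.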

[18] = molecular target: Nuclear receptor subfamily 1 group I member 2 (Homo sapiens) (UniProt O75469); test: Human pregnane X receptor (PXR) activation by small molecules, qHTS assay (AID 1346985); note: nearly all actives have a fitted effect of over 40% in size
Summary of the method: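 DPX-2 cells (HepG2 co-transfected with a PXR response element and a CYP3A4-promoter luciferase construct) were seeded at 2,000 per well, rested 5 hr at 37C, then exposed to DMSO-dissolved compounds for 24 hr. Activation was read as luciferase luminescence.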

[19] = qHTS assay to identify small molecule antagonists of the progesterone receptor (PR) signaling pathway - cell viability counter screen (AID 1346798); note: series mostly up to about 92 µM; nearly all actives have a fitted effect of over 50% in size
Summary of the method: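 Luminescence readout (CellTiter-Glo, 30 min, RT) of viability in PR-UAS-bla HEK293T cells exposed to compound and R5020 agonist for 16 hr at 37C, 5% CO2; run in the same wells as the beta-lactamase reporter read.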

[20] = qHTS assay to identify small molecule agonists of the TGF-beta/Smad signaling pathway (AID 1346859; active = well fitted activation curve with a large enough effect in the signal ratio in the repeat runs, not every such curve was filed as active; the % refers to the signal ratio; note: series mostly up to about 77 µM)
Summary of the method: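 Read-out: fluorescence at 460 and 530 nm (405 nm excitation) after a 2 hr room-temperature incubation with beta-lactamase FRET substrate. SBE-bla HEK 293T cells had been treated with test compounds for 5 hr at 37 C.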
% is set by controls: 0 for no effect and ±100 for the full control effect.

Chain of Cytochrome P450 2C19 (Homo sapiens) (P33261 whole entry, looked up): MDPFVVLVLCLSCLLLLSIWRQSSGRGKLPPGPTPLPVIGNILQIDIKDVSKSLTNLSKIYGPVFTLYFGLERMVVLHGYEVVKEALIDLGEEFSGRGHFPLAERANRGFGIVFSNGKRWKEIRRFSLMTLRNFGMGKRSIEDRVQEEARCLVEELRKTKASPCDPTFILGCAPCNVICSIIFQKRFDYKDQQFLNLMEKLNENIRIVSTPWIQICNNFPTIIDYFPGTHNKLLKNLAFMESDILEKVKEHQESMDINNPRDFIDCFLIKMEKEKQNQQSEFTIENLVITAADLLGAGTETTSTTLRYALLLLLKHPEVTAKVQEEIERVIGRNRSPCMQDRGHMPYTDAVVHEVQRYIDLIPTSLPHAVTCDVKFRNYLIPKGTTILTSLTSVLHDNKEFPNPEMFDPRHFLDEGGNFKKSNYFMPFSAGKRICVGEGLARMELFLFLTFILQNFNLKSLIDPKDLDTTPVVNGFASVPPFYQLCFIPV
Chain of Nuclear receptor subfamily 1 group I member 2 (Rattus norvegicus) (Q9R1A7 whole entry, looked up): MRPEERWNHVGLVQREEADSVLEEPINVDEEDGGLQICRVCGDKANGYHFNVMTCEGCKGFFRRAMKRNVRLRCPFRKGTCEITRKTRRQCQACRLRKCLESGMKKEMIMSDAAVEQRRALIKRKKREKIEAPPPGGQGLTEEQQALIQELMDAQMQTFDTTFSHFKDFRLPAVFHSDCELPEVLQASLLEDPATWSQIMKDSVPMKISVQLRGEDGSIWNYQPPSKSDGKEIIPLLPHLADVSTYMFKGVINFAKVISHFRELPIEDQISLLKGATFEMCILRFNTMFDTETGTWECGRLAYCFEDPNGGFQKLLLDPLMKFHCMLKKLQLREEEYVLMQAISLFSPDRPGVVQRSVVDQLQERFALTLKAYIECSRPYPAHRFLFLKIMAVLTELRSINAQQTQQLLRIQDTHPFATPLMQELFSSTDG
Chain of Nuclear receptor subfamily 1 group I member 2 (Homo sapiens) (O75469 whole entry, looked up): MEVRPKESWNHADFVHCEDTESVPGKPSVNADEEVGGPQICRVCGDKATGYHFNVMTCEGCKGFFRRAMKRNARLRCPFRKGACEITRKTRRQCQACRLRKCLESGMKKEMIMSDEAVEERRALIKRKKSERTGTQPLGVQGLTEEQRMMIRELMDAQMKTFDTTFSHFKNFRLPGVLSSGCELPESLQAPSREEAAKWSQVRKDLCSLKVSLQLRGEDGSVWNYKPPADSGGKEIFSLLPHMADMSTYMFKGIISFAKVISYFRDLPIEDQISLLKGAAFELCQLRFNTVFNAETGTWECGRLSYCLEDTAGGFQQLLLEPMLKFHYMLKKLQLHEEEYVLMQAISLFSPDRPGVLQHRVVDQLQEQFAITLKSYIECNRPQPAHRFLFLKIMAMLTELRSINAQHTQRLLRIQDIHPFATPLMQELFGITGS
Chain of Thyrotropin-releasing hormone receptor (Homo sapiens) (P34981 whole entry, looked up): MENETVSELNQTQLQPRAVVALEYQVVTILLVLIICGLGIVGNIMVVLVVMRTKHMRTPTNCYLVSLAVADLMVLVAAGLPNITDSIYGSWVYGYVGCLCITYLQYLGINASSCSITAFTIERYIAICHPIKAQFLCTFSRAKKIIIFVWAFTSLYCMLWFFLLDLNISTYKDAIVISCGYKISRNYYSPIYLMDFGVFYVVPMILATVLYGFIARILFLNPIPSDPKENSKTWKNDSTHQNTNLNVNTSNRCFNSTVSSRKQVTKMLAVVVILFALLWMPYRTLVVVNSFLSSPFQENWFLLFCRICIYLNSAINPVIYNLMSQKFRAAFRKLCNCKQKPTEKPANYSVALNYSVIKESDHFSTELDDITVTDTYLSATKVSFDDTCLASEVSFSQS
Chain of Progesterone receptor (Homo sapiens) (P06401 whole entry, looked up): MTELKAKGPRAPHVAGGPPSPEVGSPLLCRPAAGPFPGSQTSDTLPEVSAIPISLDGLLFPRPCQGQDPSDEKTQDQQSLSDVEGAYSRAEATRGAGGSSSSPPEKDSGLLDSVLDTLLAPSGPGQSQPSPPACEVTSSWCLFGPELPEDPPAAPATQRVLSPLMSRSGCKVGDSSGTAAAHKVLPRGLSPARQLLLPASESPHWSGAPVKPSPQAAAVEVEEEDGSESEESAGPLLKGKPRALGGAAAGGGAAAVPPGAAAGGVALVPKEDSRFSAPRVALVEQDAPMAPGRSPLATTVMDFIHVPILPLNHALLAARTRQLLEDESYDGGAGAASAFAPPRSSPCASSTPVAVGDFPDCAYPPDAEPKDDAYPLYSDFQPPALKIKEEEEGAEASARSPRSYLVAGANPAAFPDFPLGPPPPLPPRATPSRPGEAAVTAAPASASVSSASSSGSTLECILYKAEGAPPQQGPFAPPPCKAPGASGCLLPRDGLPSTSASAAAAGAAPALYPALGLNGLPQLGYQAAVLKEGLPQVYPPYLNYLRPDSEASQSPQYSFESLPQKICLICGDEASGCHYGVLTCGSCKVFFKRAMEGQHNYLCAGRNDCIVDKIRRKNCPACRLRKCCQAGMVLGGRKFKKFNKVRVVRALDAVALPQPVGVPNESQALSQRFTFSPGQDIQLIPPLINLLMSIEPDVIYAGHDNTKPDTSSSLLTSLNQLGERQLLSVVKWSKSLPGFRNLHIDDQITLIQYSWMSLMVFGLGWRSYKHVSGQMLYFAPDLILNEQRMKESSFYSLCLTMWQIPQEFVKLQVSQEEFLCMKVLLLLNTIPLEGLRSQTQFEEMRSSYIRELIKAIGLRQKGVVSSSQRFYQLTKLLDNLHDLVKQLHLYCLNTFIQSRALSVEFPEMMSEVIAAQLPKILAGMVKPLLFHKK
Chain of Cytochrome P450 2D6 (Homo sapiens) (P10635 whole entry, looked up): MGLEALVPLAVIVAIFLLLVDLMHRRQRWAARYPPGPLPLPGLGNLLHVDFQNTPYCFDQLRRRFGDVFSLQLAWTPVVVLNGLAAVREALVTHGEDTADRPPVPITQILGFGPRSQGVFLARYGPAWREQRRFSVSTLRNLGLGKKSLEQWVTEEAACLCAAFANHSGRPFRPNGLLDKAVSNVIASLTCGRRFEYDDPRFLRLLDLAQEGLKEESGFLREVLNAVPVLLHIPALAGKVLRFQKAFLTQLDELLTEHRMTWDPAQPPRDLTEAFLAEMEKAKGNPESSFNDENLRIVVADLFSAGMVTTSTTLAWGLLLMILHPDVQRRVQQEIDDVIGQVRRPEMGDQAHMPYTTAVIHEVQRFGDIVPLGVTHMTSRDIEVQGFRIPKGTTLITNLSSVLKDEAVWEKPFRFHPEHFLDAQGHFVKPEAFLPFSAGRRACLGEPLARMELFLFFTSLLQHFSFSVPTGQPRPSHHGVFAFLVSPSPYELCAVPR

CCN(CC)C(=S)SSC(=S)N(CC)CC
active: Potency [3] 0.237 µM | Potency [9] 611 nM and 395 nM | Potency [10] 137 nM and 62.6 nM and 376 nM | Potency [13] 15.7 µM and 10.6 µM | Potency [14] 32.5 µM
inactive: Potency [1] | Potency [2] | Potency [4] | Potency [5] | Potency [6] | Potency [7] | Potency [8] | Potency [11] | Potency [12]

Cc1cccc([N+](=O)[O-])c1C(=O)O
inactive: Potency [1] | Potency [2] | Potency [3] | Potency [4] | Potency [5] | Potency [6] | Potency [15] | Potency [9] | Potency [10] | Potency [12] | Potency [13] | Potency [16]
active: Potency [14] 63.4 µM

CC(C)(C)c1cc(C(C)(C)C)c(O)c(C(C)(C)C)c1
inactive: Potency [1] | Potency [2] | Potency [3] | Potency [4] | Potency [5] | Potency [6] | Potency [7] | Potency [8] | Potency [15] | Potency [9] | Potency [10] | Potency [11] | Potency [12] | Potency [14] | Potency [16]
68.6 µM (active) and inactive: Potency [13]

CCCNC(C)C(=O)Nc1ccccc1C (centres undefined)
active: Potency [14] 27.5 µM
inactive: Potency [1] | Potency [2] | Potency [3] | Potency [4] | Potency [5] | Potency [6] | Potency [7] | Potency [8] | Potency [15] | Potency [9] | Potency [10] | Potency [12] | Potency [13] | max activation [17] -2.15% | Potency [18]

Nc1nc(=S)c2[nH]cnc2[nH]1
active: Potency [4] 4.73 µM | Potency [10] 5.31 µM and 9.69 µM and 3.76 µM | Potency [16] 30.9 µM
inactive: Potency [1] | Potency [2] | Potency [3] | Potency [19] | Potency [5] | outcome [20] | Potency [7] | Potency [8] | Potency [15] | Potency [9] | Potency [11] | Potency [13] | max activation [17] -4.65% | Potency [18] | Potency [14]

c1cc(C(c2ccc(OCC3CO3)cc2)C(c2ccc(OCC3CO3)cc2)c2ccc(OCC3CO3)cc2)ccc1OCC1CO1 (centres undefined)
inactive: Potency [1] | Potency [2] | Potency [3] | Potency [4] | Potency [5] | Potency [6] | Potency [7] | Potency [8] | Potency [15] | Potency [9] | Potency [10] | Potency [12]
46.5 µM (active) and inactive: Potency [14]
active: Potency [11] 28.3 µM | Potency [13] 40 µM and 7.69 µM | Potency [16] 104 µM and 56.4 µM

CC(C)C(=O)c1c(C(C)C)nn2ccccc12
active: Potency [13] 26.6 µM
inactive: Potency [1] | Potency [2] | Potency [19] | Potency [4] | Potency [5] | Potency [6] | outcome [20] | Potency [7] | Potency [8] | Potency [15] | Potency [9] | Potency [10] | Potency [11] | Potency [14] | Potency [16]

NC(N)=Nc1nc(CSCC/C(N)=N/S(N)(=O)=O)cs1
inactive: Potency [1] | Potency [2] | Potency [19] | Potency [4] | Potency [5] | Potency [6] | outcome [20] | Potency [15] | Potency [9] | Potency [10] | Potency [11] | Potency [12] | Potency [13] | Potency [14]

CCn1cc(C(=O)O)c(=O)c2cc(F)c(N3CCNC(C)C3)c(F)c21 (centres undefined)
inactive: Potency [1] | Potency [2] | Potency [3] | Potency [4] | Potency [5] | Potency [6] | outcome [20] | Potency [15] | Potency [9] | Potency [10] | Potency [11] | Potency [12] | Potency [13] | max activation [17] -0.533% | Potency [18] | Potency [14]

Cc1ccc(S(=O)(=O)Oc2ccc(N=Nc3ccc(-c4ccc(N=Nc5c(O)ccc6cc(S(=O)(=O)O)cc(S(=O)(=O)O)c56)c(C)c4)cc3C)cc2)cc1
inactive: Potency [2] | Potency [19] | Potency [4] | Potency [5] | Potency [6] | outcome [20] | Potency [9] | Potency [11]
active: Potency [1] 27.4 µM and 11.2 µM | Potency [15] 11.2 µM and 8.92 µM | Potency [10] 15.4 µM and 10 µM | Potency [12] 19.4 µM and 15.9 µM | Potency [14] 40.1 µM and 26 µM
6.89 µM (active) and inactive: Potency [13]

CC(C)CCOCc1ccccc1
inactive: Potency [1] | Potency [2] | Potency [3] | Potency [4] | Potency [5] | Potency [6] | outcome [20] | Potency [7] | Potency [8] | Potency [15] | Potency [9] | Potency [10] | Potency [11] | Potency [12] | Potency [13] | Potency [14] | Potency [16]

O=C(O)c1cn(-c2ccc(F)cc2)c2cc(N3CCNCC3)c(F)cc2c1=O
inactive: Potency [1] | Potency [2] | activity change, negative = inhibition [3] 13.8% [at 18.9 µM] | activity change, negative = cytotoxicity [4] 10.6% [at 19 µM] | Potency [5] | Potency [6] | outcome [20] | Potency [15] | Potency [9] | Potency [10] | Potency [12] | max activation [17] -0.0913% | Potency [14] | Potency [16]
